As a reminder, the inhibition is the change of the read-out against control, counted positive when it falls.

Results filed as inconclusive are left out. Activity calls are given as the source filed them. Unless noted, no stated cut-off is given here; in the data, active means response above about 15%; inactive means the rest.

Assay [1] can be described thus: yeast TOR pathway RPL19A-GFP modulators, primary screen, cell-based, S. cerevisiae, multiplex flow cytometry (AID 1862; in the data active means percent of DMSO control GFP below about 86%;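 further: lower values mimic rapamycin by blocking the RPL19A rise seen in DMSO cells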). The following applies: S. cerevisiae RPL19A-GFP strain, flow cytometry fluorescence, 3 h; at 10 µM; stronger effect = lower value. On the technique in general: In flow cytometry, cells or beads pass a laser one at a time.
Assay [2] can be described thus: modulators of MEP2-GFP levels in yeast, primary screen, S. cerevisiae, multiplex flow cytometry (AID 1867;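 active means GFP response, as percent of the DMSO control, above the screen-wide mean plus 3 SD, about 139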;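 further: median GFP channel fluorescence of barcode-gated MEP2-GFP cells measured by flow cytometry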). The following applies: S. cerevisiae MEP2-GFP strain, 3 h, at 10 µM, stronger effect = higher value, 100% means same as DMSO wells.
The nature of assay [3]: modulators of CIT2-GFP expression in yeast, primary screen, S. cerevisiae, GFP fusion, multiplex flow cytometry (AID 1870;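 active means percent response above a set limit, the screen-wide mean plus 3 SD, cut at about 130% in these data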;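 further: barcoded CIT2-GFP strain pooled with four other GFP strains with rapamycin as positive control; median GFP fluorescence per well over plate mean of DMSO wells so 100% = DMSO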). The following applies: 3 h, at 10 µM, stronger effect = higher value.
A short description of assay [4]: modulators of LAP4-GFP expression in yeast, primary screen, S. cerevisiae, multiplex flow cytometry (AID 1873;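 active means GFP signal, as percent of the solvent control, above the screen mean plus 3 SD, about 149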). The following applies: 3 h, at 10 µM, stronger effect = higher value.
Assay [5] is described as follows: modulators of AGP1-GFP expression in yeast TOR pathway, primary screen, cell-based, multiplex flow cytometry, S. cerevisiae (AID 1887;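 active means GFP signal above the screen-wide mean plus 3 SD, that is over about 124.5% of the solvent control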;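 further: AGP1-GFP fusion strain of S. cerevisiae within a five-strain barcoded multiplex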). The following applies: 3 h, at 10 µM, stronger effect = higher value.
A short description of assay [6]: inhibitors of CD8+ T cell-vesicle binding, pilot screen, LFA-1/ICAM-1 modulator project, MLPCN validation set, flow cytometry (AID 2523;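 active means response below a set limit, under 55% cells CD8-positive and vesicle-bound, and CD8 cells' 90th-percentile brightness under 279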;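 on vesicle binding response: mean PE anti-B7-1 fluorescence of CD8+ cells relative to row control; 100% = QL9-loaded vesicles with DMSO vehicle in the same plate row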). The following applies: 2C mouse CD8+ T cells, at 7 µM, stronger effect = lower value; double positive events: measured here: CD8+/vesicle+ event percentage.
In assay [7] the target is Integrin beta-1 (Homo sapiens) + Integrin alpha-4 (Homo sapiens) (UniProt P13612+P05556). Put plainly: inhibition of HUTS-21 binding to VLA-4, pilot screen, VLA-4 allosteric modulator project, U937 cells, HUTS-21 mAb, flow cytometry, validation set (AID 2674;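 active means inhibition above 50%, about 3 SD of the validation set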;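 further: antibody binding induced by the VLA-4 ligand LDV present at three times its Kd; 0% = LDV ligand with antibody and no compound and 100% = antibody without LDV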). The settings on record: HUTS-21 LIBS mAb binding, at 6.7 µM, stronger effect = higher value, binding induced by LDV ligand.
Chain of Integrin beta-1 (Homo sapiens) + Integrin alpha-4 (Homo sapiens) (P05556 whole entry, looked up): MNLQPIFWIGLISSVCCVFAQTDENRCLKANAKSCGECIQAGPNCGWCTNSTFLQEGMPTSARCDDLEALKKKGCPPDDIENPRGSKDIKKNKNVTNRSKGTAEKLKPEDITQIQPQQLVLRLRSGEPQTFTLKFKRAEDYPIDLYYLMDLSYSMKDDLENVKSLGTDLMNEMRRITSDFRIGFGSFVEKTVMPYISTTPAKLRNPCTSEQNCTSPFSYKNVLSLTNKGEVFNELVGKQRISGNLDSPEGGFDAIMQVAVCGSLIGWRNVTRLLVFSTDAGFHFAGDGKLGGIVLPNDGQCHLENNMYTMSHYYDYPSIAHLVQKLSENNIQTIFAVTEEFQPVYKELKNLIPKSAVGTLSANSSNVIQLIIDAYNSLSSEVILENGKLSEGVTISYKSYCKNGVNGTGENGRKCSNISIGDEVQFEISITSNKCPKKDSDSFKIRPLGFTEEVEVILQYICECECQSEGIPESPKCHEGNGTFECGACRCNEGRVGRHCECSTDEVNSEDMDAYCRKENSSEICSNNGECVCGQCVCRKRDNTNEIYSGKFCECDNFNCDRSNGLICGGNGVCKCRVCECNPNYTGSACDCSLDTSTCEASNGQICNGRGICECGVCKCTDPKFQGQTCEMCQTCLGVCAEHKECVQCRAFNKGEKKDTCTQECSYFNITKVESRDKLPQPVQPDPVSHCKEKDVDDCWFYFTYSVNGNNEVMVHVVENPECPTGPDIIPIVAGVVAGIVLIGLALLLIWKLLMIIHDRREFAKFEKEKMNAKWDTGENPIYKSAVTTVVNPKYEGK
Chain of Integrin beta-1 (Homo sapiens) + Integrin alpha-4 (Homo sapiens) (P13612 whole entry, looked up): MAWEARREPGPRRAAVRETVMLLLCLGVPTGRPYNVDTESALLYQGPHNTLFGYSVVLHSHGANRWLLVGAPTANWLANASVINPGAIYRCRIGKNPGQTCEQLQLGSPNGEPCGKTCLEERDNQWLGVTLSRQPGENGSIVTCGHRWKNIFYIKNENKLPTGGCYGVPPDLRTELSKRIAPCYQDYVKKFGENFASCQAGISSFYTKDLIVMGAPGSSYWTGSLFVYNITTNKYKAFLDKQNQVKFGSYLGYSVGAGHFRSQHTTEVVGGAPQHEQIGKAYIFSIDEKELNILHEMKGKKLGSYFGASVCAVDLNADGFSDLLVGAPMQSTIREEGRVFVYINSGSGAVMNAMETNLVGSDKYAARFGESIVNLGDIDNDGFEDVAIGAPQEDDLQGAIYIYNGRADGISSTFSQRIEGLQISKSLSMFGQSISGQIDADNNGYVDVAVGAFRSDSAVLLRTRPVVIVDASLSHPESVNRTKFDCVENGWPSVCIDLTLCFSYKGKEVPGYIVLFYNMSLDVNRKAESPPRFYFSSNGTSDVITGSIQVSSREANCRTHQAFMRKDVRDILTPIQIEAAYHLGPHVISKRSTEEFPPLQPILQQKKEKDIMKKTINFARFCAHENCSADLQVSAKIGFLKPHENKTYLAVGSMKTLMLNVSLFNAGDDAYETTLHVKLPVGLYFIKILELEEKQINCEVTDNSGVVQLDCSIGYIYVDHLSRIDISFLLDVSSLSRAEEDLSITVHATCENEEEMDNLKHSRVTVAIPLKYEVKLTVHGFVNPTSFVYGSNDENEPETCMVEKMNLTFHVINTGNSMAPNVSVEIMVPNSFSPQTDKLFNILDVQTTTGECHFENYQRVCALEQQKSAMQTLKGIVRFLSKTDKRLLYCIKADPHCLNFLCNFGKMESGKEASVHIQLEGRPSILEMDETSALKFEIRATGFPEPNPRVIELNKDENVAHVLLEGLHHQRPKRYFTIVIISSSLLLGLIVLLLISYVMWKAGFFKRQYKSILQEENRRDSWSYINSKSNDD

Assay [8] in a line: superoxide lowering in aged yeast cells, pilot screen, validation compound set (AID 2706;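 active means superoxide response below 65% of plate, a cut near 3 SD across the whole screen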;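 further: yeast exposed to compound for one week at 30 degrees C before staining; 100% = mean of all compound wells on the same plate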). The settings on record: S. cerevisiae aging, superoxide DHE fluorescence; at 10 µM; stronger effect = lower value.
The target of assay [9] is Beta-adrenergic receptor kinase 1 (Homo sapiens) (UniProt P25098). Put plainly: GRK2 binders displacing RNA aptamer, biochemical, validation, human GRK2, bead flow cytometry (AID 488806;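 active means aptamer binding inhibition above 30%, about 3 SD of noise from non-fluorescent compounds; inactive means inhibition at or below 30%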). The settings on record: bead-bound GRK2, FAM-aptamer displacement, at 10 µM, stronger effect = higher value.
Chain of Beta-adrenergic receptor kinase 1 (Homo sapiens) (P25098 whole entry, looked up): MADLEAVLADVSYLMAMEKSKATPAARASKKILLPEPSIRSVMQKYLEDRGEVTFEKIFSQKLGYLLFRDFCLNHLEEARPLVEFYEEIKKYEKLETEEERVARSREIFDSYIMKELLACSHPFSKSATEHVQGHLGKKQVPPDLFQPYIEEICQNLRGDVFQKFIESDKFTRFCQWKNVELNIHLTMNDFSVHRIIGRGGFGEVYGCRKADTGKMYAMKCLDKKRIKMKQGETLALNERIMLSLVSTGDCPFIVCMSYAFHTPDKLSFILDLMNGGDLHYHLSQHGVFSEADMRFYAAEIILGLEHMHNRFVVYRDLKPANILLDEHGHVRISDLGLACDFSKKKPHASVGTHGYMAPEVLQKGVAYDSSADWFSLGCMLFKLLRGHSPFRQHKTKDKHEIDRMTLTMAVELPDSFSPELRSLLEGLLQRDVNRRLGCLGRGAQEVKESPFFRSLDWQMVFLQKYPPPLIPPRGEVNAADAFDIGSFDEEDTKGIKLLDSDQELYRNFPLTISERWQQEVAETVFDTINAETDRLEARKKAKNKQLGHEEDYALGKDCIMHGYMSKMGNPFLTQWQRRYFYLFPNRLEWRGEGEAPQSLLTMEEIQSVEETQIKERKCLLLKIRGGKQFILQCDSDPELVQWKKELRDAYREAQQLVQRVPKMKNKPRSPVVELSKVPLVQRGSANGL
For assay [10], the target named is Beta-2 adrenergic receptor (Homo sapiens) (UniProt P07550). Put plainly: beta2AR agonists driving receptor internalization, pilot screen, cell-based, FAP fluorogen, flow cytometry, validation set (AID 504459;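 active means percent response above 42, roughly 3 SD of non-fluorescent test compounds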;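 further: agonist-driven loss of surface beta2AR via internalization measured by FAP dye flow cytometry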). The settings on record: Am2.2-beta2AR cells, FAP surface receptor flow cytometry; at 10 µM; stronger effect = higher value.
Chain of Beta-2 adrenergic receptor (Homo sapiens) (P07550 whole entry, looked up): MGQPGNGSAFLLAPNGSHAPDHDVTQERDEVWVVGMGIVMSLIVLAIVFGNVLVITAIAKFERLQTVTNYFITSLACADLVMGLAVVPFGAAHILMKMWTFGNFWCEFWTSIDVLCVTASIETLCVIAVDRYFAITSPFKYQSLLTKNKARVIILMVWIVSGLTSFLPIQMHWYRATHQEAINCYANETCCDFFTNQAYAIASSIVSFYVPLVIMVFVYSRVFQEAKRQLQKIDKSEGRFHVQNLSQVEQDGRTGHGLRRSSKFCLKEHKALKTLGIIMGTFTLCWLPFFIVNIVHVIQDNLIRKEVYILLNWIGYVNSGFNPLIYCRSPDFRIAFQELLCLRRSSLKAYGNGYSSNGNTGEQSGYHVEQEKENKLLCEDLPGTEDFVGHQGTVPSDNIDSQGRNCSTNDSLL
The target of assay [11] is AP-2 complex subunit beta (Homo sapiens) (UniProt P63010). Put plainly: inhibitors of arrestin peptide binding to AP2, pilot screen, biochemical, validation set, GST-AP2 beads, flow cytometry (AID 504541;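 active means inhibition above 54%, about 3 SD of non-fluorescent compounds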;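 further: AP2 carries R879A mutation and is captured from E. coli lysate; bead-bound FITC arrestin peptide fluorescence measuring arrestin peptide binding to AP2; 0% = DMSO wells and 100% = excess unlabeled arrestin peptide control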). The settings on record: FITC arrestin peptide, at 10 µM, stronger effect = higher value, AP2 beta2 appendage fragment, R879A mutant.
Chain of AP-2 complex subunit beta (Homo sapiens) (P63010 whole entry, looked up, the tested form may be a part, one chain of several): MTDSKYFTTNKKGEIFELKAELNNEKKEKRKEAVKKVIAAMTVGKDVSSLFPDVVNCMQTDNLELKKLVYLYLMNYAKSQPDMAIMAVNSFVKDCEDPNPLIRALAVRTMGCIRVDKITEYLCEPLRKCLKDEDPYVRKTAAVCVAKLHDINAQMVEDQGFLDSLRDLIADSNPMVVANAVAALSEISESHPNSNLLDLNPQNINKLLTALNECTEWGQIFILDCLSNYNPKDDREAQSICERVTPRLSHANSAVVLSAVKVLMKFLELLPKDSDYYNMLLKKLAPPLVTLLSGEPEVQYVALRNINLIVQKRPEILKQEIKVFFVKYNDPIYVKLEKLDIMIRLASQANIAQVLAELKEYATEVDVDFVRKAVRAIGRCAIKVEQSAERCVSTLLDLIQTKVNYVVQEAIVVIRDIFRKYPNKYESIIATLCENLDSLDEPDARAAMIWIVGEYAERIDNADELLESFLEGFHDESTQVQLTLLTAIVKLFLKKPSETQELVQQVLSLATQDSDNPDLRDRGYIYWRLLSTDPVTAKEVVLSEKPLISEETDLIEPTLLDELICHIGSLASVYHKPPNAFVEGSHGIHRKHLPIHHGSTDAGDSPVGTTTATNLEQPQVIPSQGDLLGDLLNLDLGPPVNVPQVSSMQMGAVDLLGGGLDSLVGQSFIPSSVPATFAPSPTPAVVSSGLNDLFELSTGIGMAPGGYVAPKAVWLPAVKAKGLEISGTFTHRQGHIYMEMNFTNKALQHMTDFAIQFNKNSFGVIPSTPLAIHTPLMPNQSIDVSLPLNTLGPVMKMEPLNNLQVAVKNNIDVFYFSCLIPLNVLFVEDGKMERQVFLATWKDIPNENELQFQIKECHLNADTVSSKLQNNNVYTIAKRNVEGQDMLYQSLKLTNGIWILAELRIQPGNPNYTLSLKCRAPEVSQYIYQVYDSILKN
A short description of assay [12]: yeast V-ATPase proton transport modulators, S. cerevisiae, pHLuorin, HTS validation (AID 504600).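 Further: plate controls were DMSO for no effect and reference compound for full effect.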 The settings on record: S. cerevisiae pHLuorin cytosolic pH, at 10 µM, stronger effect = higher value.
In assay [13] the test system is anti-desmoglein-3 scFv antibody binding to human DSG3. Put plainly: inhibitors of anti-DSG3 scFv binding to DSG3, pilot screen, biochemical, validation compound set, bead-based, flow cytometry (AID 588368;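 active means binding below the plate cutoff, the plate median minus 3 SD, with a reading above zero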;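 further: signal is the median channel fluorescence of bead-bound GFP antibody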). The following applies: Protein G beads, DSG3-Fc, scFv-GFP binding, at 10 µM, stronger effect = lower value.
The nature of assay [14]: inhibitors of fungal efflux pumps CDR1, CDR2, MDR1, pilot screen, validation compound set, multiplex, phenotypic (AID 588506;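 active means efflux inhibition above 0.42, the validation set average plus 4 SD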;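 further: Nile Red retained in cells so higher fluorescence means more efflux inhibition; 0 = negative control wells and 1 = enniatin B 25 µM full block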). The following applies: S. cerevisiae pump-expressing triplex, Nile Red efflux flow cytometry; at 10 µM; stronger effect = higher value; the pumps come from Candida albicans.
Assay [15] deals with ATP-binding cassette sub-family B member 6 (Homo sapiens) (UniProt Q9NP58). The experiment in a line: ABCB6 transporter inhibitors, pilot screen, K562-ABCB6 cells, flow cytometry, validation set (AID 588550;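 active means inhibition above the screen-wide mean plus 3 SD, about 51%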;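 further: 0% = DMSO wells and 100% = benzethonium chloride 70 µM positive control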). The following applies: K562-ABCB6 porphyrin accumulation, 1 h, at 10 µM, stronger effect = higher value.
Chain of ATP-binding cassette sub-family B member 6 (Homo sapiens) (Q9NP58 whole entry, looked up): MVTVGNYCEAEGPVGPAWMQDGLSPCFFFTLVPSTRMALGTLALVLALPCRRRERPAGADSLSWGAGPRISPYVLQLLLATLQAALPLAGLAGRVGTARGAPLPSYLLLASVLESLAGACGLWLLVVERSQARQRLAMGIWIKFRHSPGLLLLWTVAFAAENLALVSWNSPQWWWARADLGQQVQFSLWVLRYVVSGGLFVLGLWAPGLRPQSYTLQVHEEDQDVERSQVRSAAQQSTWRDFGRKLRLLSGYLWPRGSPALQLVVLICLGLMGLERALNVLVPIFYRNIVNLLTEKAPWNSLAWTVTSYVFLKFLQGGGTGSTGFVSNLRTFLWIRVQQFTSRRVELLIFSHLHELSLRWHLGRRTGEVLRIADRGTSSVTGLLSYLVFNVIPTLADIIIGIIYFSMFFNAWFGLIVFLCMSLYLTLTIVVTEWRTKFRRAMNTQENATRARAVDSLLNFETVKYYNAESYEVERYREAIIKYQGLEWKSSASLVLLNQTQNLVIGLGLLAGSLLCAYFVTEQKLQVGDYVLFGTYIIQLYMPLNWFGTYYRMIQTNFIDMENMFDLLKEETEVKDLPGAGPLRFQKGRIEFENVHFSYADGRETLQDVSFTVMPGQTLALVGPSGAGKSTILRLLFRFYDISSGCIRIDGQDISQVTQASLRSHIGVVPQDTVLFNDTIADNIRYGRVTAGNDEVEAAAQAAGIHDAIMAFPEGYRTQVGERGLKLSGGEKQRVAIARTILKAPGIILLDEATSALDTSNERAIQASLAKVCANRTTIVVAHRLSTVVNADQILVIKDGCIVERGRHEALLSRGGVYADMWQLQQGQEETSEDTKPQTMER
The nature of assay [16]: promoters of myeloid differentiation in arrested cells, primary screen, cell-based, GFP/MAC1 double positive, flow cytometry, validation set (AID 588685;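 active means differentiation response of at least 50%, scaled between solvent and reference control, from cells with both markers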;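 further: compound exposure lasts four days before antibody staining and flow analysis; 0% = DMSO wells and 100% = 5 µM fulvestrant positive control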). The settings on record: ER-HoxA9 marrow cells, stronger effect = higher value, normalized: vehicle 0, fulvestrant 100.

On to `COc1cc(-c2cccs2)cc(=O)c2c(C)oc(C)c12`, for which the percent of DMSO control GFP in [1] is 97.6% (inactive). Besides, the figures for the GFP response vs DMSO in [2] and in [4] were 105% (inactive) and 142% (inactive), respectively. Further, in assay [3], the percent response of DMSO control was 84.4% (inactive). For the same compound, the GFP response, % of DMSO in [5] is 93.2% (inactive). The double positive events in assay [6] worked out at 62.6%. In [6], the vesicle binding response was 235% (inactive). Also, the inhibition in assay [7] was -160% (inactive); in assay [11], 54.7% (active); in [15], 2% (inactive). The superoxide response (% of plate) in [8] is 96.1% (inactive). In assay [9], the aptamer binding inhibition is -1% (inactive). The response was 54% (active) in assay [10] and -7.46% (inactive) in assay [12]. In assay [13], the binding (% of control) was 105% (inactive). Moreover, in assay [14], the efflux inhibition (fraction of control) was 0.26 (inactive). The differentiation response in assay [16] is 4% (inactive).
For the compound `CCOCCCNCc1cn(-c2ccc(F)cc2F)nc1-c1ccccc1C`, the percent of DMSO control GFP in [1] is 103% (inactive). Further, the GFP response vs DMSO is 98.3% (inactive) in [2] and 93.3% (inactive) in assay [4]. Further, the percent response of DMSO control in assay [3] was 109% (inactive). The GFP response, % of DMSO in [5] was 102% (inactive). In assay [6], this compound had a double positive events of 61.9%. Moreover, the vesicle binding response in assay [6] is 200% (inactive). The inhibition in assay [7] is -1.49% (inactive); in [11], 14.5% (inactive); in assay [15] it was -10% (inactive). The superoxide response (% of plate) in assay [8] is 101% (inactive). For the same compound, in assay [9], the aptamer binding inhibition is 1% (inactive). Also, the values for the response in assay [10] and in [12] were -8.93% (inactive) and 4.59% (inactive), respectively. Moreover, the binding (% of control) in [13] is 94.2% (inactive). In assay [14], the efflux inhibition (fraction of control) was -0.07 (inactive). For the same compound, the differentiation response in assay [16] was -1.71% (inactive).
In the case of `O=C1C(O)CC2c3ccccc3CC3(CCCC3)N12` (stereo not drawn), in assay [1], the percent of DMSO control GFP is 100% (inactive). Besides, the values for the GFP response vs DMSO in [2] and in assay [4] were 104% (inactive) and 114% (inactive), respectively. Besides, in assay [3], the percent response of DMSO control is 105% (inactive). Further, in [5], the GFP response, % of DMSO was 100% (inactive). Also, the double positive events in [6] was 61.4%. The vesicle binding response in assay [6] was 247% (inactive). Besides, the inhibition in [7] is -0.43% (inactive); in assay [11], -6.78% (inactive); in [15] it was -110% (inactive). Besides, the superoxide response (% of plate) in assay [8] was 106% (inactive). Besides, the aptamer binding inhibition in assay [9] was 1% (inactive). The response is 48% (active) in [10] and 0.88% (inactive) in [12]. Besides, in assay [13], the binding (% of control) is 99.9% (inactive). For the same compound, in assay [14], the efflux inhibition (fraction of control) is 0.08 (inactive). Further, the differentiation response in assay [16] is -18.4% (inactive).
In the case of `COc1ccccc1NC(=O)Cn1c(C)cc(=O)c2cccc(OC)c21`, in [1], the percent of DMSO control GFP is 102% (inactive). The GFP response vs DMSO was 108% (inactive) in assay [2] and 90.2% (inactive) in [4]. Further, the percent response of DMSO control in assay [3] is 100% (inactive). The GFP response, % of DMSO in assay [5] is 99.9% (inactive). This compound returned a double positive events in assay [6] of 60.7%. The vesicle binding response in assay [6] was 79.1% (inactive). The inhibition in [7] is -11.8% (inactive); in assay [11], -11.8% (inactive); in assay [15], 6% (inactive). Moreover, the superoxide response (% of plate) in assay [8] is 105% (inactive). Also, the aptamer binding inhibition in [9] is 4% (inactive). For the same compound, the results for the response in [10] and in [12] were 11.6% (inactive) and 0.11% (inactive), respectively. For the same compound, the binding (% of control) in [13] was 103% (inactive). Besides, the efflux inhibition (fraction of control) in assay [14] is 0.58 (active). The differentiation response in assay [16] was -5.68% (inactive).

These data come from PubChem BioAssay.
